# Data published in PubChem BioAssay AID624405 (Broad Institute, 2012).
# Hit rate of the full screen: of about 1,900 compounds, about 250 (13%) were called active. Another 4% or so got no clear call; they are omitted. The list is a sample of the results. Measured potencies and affinities stand elsewhere. Values without a mark were called inactive.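 The calls were made as follows: active = fitted curve reaches 40% rescue activity at or below the top valid dose, in every test run; inconclusive = test runs disagree, some active and some inactive; inactive = every run misses the threshold or moves the wrong way.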
# Assay: suppressors of statin myotoxicity in myotubes, dose response, cell-based, C2C12 myotubes, ATP luminescence, cherry pick (AID 624405);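 also: myotubes are challenged with simvastatin at 10 µM to lower ATP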
# Details: C2C12 myotubes + simvastatin, 48 h, scaled: DMSO wells 0, geranylgeraniol wells 100; series mostly up to 19.5 µM; rescue activity (ATP increase): at the top concentration
row,SMILES,rescue activity (ATP increase)
1,CSc1nncn1/N=C/c1ccc2c(c1)OCO2,-1.45%
2,COc1cccc(-c2cnc3c(c2)C(=O)N([C@H](C)CO)C[C@H](C)[C@H](CN(C)C(=O)Nc2cccc4ccccc24)O3)c1,9.55%
3,COc1cc(C(=O)Oc2cccc(C)c2)cc(OC)c1OC,-10.8%
4,COc1ccc(CN2CCN(C(=O)c3cccs3)CC2)cc1Br,28.6%
5,COc1cc(S(=O)(=O)N2CCN(C(=O)c3ccccc3F)CC2)c(OC)cc1NC(C)=O,0.236%
6,O=C(c1cccs1)N1CCN(C2CCN(Cc3ccccc3)CC2)CC1,-9.46%
7,Cc1ccc(S(=O)(=O)N2CCCSCC2)cc1,10.4%
8,Cc1noc(N)c1C(=O)Nc1ccc(F)c(Cl)c1,1.69%
9,Cc1nnc(Sc2nc3c(c(=O)n(C)c(=O)n3C)n2Cc2ccccc2Cl)s1,-13.5%
10,O=C1CCCC2=C1C(c1cccs1)Nc1ccc3ncccc3c12 (configuration not stated),24.9%
11,CCCSc1nnc(CN2CCOCC2)n1C,-4.41%
12,CCCNC(=O)C(=O)c1cccn1-c1ccsc1C(=O)OC,-13.7%
13,CCOC(=O)c1ccc(NC(=O)N2CCCCC2)cc1,-33.5%
14,C[C@H](CO)N1C[C@H](C)[C@H](CN(C)C(=O)Nc2ccc3c(c2)OCO3)OCCCC[C@H](C)Oc2ccc(NS(=O)(=O)c3ccc(F)cc3)cc2C1=O,36.7%
15,Cc1ccc(CN2CCC(C(=O)NCCC(C)C)CC2)o1,-12.4%
16,COc1ccc(S(=O)(=O)Nc2cccc3c2O[C@@H](CN(C)C(=O)Nc2ccc(F)cc2)[C@@H](C)CN([C@@H](C)CO)C3=O)cc1,8.52%
17,Cc1ccc(S(=O)(=O)N(C)C[C@H]2Oc3c(NC(=O)Nc4ccccc4)cccc3C(=O)N([C@@H](C)CO)C[C@@H]2C)cc1,14.2%
18,Cc1ccc(S(=O)(=O)N(C)C[C@H]2Oc3c(NC(=O)Nc4ccccc4)cccc3C(=O)N([C@H](C)CO)C[C@@H]2C)cc1,-0.949%
19,COc1ccc(S(=O)(=O)Nc2cccc3c2O[C@@H](CN(C)C(=O)Nc2ccc(F)cc2)[C@@H](C)CN([C@H](C)CO)C3=O)cc1,13.7%
20,COc1ccc(S(=O)(=O)Nc2cccc3c2O[C@H](CN(C)C(=O)Nc2ccc(F)cc2)[C@@H](C)CN([C@H](C)CO)C3=O)cc1,28.7%
21,Cc1ccc(S(=O)(=O)N(C)C[C@@H]2Oc3c(NC(=O)Nc4ccccc4)cccc3C(=O)N([C@@H](C)CO)C[C@H]2C)cc1,-16%

row,SMILES,rescue activity (ATP increase)
1,CN1C(=O)c2cc(NC(=O)c3ccc(F)c(F)c3)ccc2OC[C@H]2O[C@@H](CC(=O)Nc3ccc4c(c3)COC4)CC[C@@H]21,26% [at 10 µM]
2,CCSc1nc2sc3c(c2c(=O)n1-c1ccc(OC)cc1)CCN(C)C3,40.1%
3,COCCNC(=O)c1nn(-c2cc(OC)cc(OC)c2)c(=O)c2ccccc12,0.939%
4,COc1ccc(S(=O)(=O)N(CC(C)C)CC(C)C)c2cccnc12,9.83%
5,Cc1cccc(NC(=O)COc2ccc3oc4c(c3c2)CCCC4)n1,31.6%
6,CO[C@H]1CC[C@@H]2CCOc3ccc(C#N)cc3C(=O)N(C)C[C@@H](OC)[C@@H](C)C(=O)N(C)C[C@H]1O2,40.2%
7,C[C@@H]1CN([C@H](C)CO)C(=O)c2cc(NS(=O)(=O)c3cccs3)ccc2O[C@@H](C)CCCCO[C@@H]1CN(C)Cc1ccc(C(F)(F)F)cc1,-13.6%
8,O=C(CSc1nnnn1-c1cccc2c1CCCC2)N1CCCCC1,5.11%
9,Cc1ccc(NC(=O)c2cccc(OCc3c(C)noc3C)c2)cc1,-87%
10,COCCNC(=O)Nc1ccc2nc(-c3cccs3)c(-c3cccs3)nc2c1,-64.5%
11,O=C(CSc1nnc(CNc2ccc(F)cc2)n1Cc1ccccc1)N1CCOCC1,-5.13%
12,COc1ccc(NC(=O)CSc2nccc(C)n2)cc1,8.89%
13,Cc1ccc(NC(=O)CCNS(=O)(=O)c2ccc3[nH]c(=O)oc3c2)cc1F,-26.9%
14,C[C@@H]1CN([C@H](C)CO)C(=O)c2cc(C#CC3CCCCC3)cnc2O[C@H]1CN(C)C(=O)C1CCCCC1,-2.93%
15,CCOC(=O)c1cccc(NC(=O)C2CCCO2)c1 (configuration not stated),8.93%
16,Cc1ccc(C2C=C(c3ccccc3OC(F)F)Nc3ncnn32)cc1 (configuration not stated),19.5%
17,CNC(=O)CC(=O)Nc1ccccc1C(=O)O,13%
18,O=c1c2c3c(sc2nc2n1CCCS2)CCCC3,44.9%
19,C=CCOC(=O)c1ccc(-n2cncn2)nc1,-9.68%
20,CCC(C(=O)Nc1ccccc1-c1ccccc1)c1ccccc1 (configuration not stated),1.13%
21,CCOCCc1nnc(NC(=O)C(CC)c2ccccc2)s1 (configuration not stated),-0.751%
